# Experimental data published in PubChem BioAssay AID1671192 (National Center for Advancing Translational Sciences (NCATS), 2021).
# Inconclusive results are not listed. Activity calls are given as the source filed them. Calls come from the whole dose curve; as a rule, active = well fitted curve in the direction sought with a large enough effect; inconclusive = small, poorly fitted or top-dose-only effect, or another doubt; inactive = no such curve, though single readings can be large or run the other way.
# Biological target: Polyunsaturated fatty acid lipoxygenase ALOX15 (Homo sapiens) (UniProt P16050)
# Assay: Counterscreen qHTS for inhibitors of human arachidonate 12S-lipoxygenase (ALOX12): ALOX15 Assay; note: 0% is about no effect
# Conditions: purified ALOX15 enzyme activity; series mostly up to 110 µM; activity change, negative = inhibition: at the top concentration
# In short: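 Purified human ALOX15 (15hLO-1) at 40 nM in 25 mM HEPES, 0.01% Triton X-100, pH 7.5, preincubated with compound 15 min at RT. Then 50 uM arachidonic acid for 30 min; hydroperoxide detected by Fe-xylenol orange as the 573/405 nm absorbance ratio.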
# Sequence of Polyunsaturated fatty acid lipoxygenase ALOX15 (Homo sapiens) (P16050 whole entry, looked up): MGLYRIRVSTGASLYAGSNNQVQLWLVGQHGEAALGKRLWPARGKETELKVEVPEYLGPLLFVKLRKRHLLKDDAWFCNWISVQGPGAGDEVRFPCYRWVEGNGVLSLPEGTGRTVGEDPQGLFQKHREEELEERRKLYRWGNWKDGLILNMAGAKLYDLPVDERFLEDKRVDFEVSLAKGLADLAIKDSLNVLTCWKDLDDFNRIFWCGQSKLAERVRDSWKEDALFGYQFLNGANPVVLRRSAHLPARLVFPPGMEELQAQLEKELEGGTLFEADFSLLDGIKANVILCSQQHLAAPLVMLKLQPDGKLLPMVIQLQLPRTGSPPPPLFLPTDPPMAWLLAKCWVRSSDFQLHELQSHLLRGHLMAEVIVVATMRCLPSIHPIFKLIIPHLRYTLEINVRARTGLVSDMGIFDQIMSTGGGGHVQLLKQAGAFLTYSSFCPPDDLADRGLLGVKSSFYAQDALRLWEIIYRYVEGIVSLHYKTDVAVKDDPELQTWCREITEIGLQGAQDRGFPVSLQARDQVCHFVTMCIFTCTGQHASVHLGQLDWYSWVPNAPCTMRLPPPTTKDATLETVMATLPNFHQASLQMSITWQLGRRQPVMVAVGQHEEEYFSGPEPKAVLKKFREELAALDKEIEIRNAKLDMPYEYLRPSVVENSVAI
row,Compound,"activity change, negative = inhibition"
1,CN1CC(=O)N(C2CCNC2)Cc2c(NC3CCN(Cc4ccccc4)CC3)ncnc21 (configuration not stated),-12.4% (inactive)
2,CNCc1ccccc1C(F)(F)F,-27.6% [at 233 µM] (inactive)
3,Cc1ccc(C(=O)N2CCCC3(CC(c4cccnc4)=NO3)C2)cc1 (configuration not stated),-12.4% [at 146 µM] (inactive)
4,O=C1NCc2ccccc2CC12CCN(Cc1ccc(-c3ccccc3)cc1)CC2,-7.2% (inactive)
5,CCCC(=O)N1Cc2ccccc2CC2(CCCN(CC3CCNC3)C2)C1 (configuration not stated),1.43% (inactive)
6,c1ccc2c(c1)CCN2C1CN(Cc2cccc3ccccc23)C1,-7.41% [at 146 µM] (inactive)
7,CN1CC(=O)N(C2CCNC2)Cc2c(NCC3(O)CCCCC3)ncnc21 (configuration not stated),-12.9% (inactive)
8,CN1CC(=O)N(C2CCNCC2)Cc2c1ncnc2N1CCCC(O)C1 (configuration not stated),-20% (inactive)
9,CCCN1CCC2(Cc3ccccc3CN(C(=O)Cc3ccc(O)cc3)C2)C1 (configuration not stated),-27.1% (inactive)
10,CCOc1ccccc1CN1CCCCC12Cc1ccccc1CNC2=O (configuration not stated),-16% (inactive)
11,CCOC(=O)C1CC1CN1CCCC2(Cc3ccccc3CNC2=O)C1 (configuration not stated),1.6% (inactive)
12,O=C(NCc1ccc(Cl)nc1)c1cn2c(n1)CN(C(=O)c1ccccc1)CC2,-6.13% (inactive)
13,COc1ccc(CN2CCCCC23Cc2ccccc2CNC3=O)c(OC)c1 (configuration not stated),-15.9% (inactive)
14,COc1ccc(C(=O)N2CCc3nc(C4CC4)nc(-c4ccc(OC)cc4)c3C2)cc1,-11.3% (inactive)
15,O=C(O)CCCC(=O)N1Cc2ccccc2CC2(CCCN(Cc3ccncc3)C2)C1 (configuration not stated),-23% (inactive)
16,CN1CC(=O)N(C2CCCNC2)Cc2c(NCC(C)(C)C)ncnc21 (configuration not stated),-8.17% (inactive)
17,CNCc1ccc(F)cc1,-9.69% [at 233 µM] (inactive)
18,CNC(C)c1c(F)cccc1F (configuration not stated),-21.6% [at 233 µM] (inactive)
19,O=C1Nc2ccccc2CN(C/C=C/c2ccccc2)C12CCNC2 (configuration not stated),-5.11% [at 146 µM] (inactive)

row,Compound,"activity change, negative = inhibition"
1,CCN1CCCCC12Cc1ccccc1CN(S(=O)(=O)c1ccccc1)C2 (configuration not stated),0.95% (inactive)
2,CN1CC(=O)N(C2CCCNC2)Cc2c(NCCCO)ncnc21 (configuration not stated),-25.2% [at 146 µM] (inactive)
3,COc1ccc(OC2CN(Cc3cccc4ccccc34)C2)cc1,-16% [at 146 µM] (inactive)
4,COc1ccc(N2CC3CCC(C2)N3C(=O)c2ccc3c(c2)OCO3)cc1,-8.37% (inactive)
5,CC(=O)N1CCC(c2nnc3n2CCNC3)CC1,-21.6% [at 146 µM] (inactive)
6,O=C1NCc2ccccc2CC12CCCN2Cc1ccc(O)cc1O (configuration not stated),8.91% [at 146 µM] (inactive)
7,COC[C@@H]1CCCN1c1ncnc2c1CN(C1CCNC1)C(=O)CN2C (some centres not stated),0.659% (inactive)
8,CCOCCCNc1ncnc2c1CN(C1CCNCC1)C(=O)CN2C,-7.5% (inactive)
9,O=C(c1cc(C2CC2)nc2onc(C3CCCN3)c12)N1CCC(F)CC1 (configuration not stated),-8.64% (inactive)
10,Cc1ccc(-c2ccc(C=O)cc2)cc1Cl,-10.5% [at 233 µM] (inactive)
11,CC(C)c1nc2c(c(-c3ccc(Cl)cc3)n1)CCN(Cc1cccc3ccccc13)CC2,-12.9% (inactive)
12,CN1CC(=O)N(C2CCCNC2)Cc2c1ncnc2N1CCN(Cc2ccccc2)CC1 (configuration not stated),-18.3% (inactive)
13,CN1CC(=O)N(C2CCNCC2)Cc2c1ncnc2N1CCCC1CO (configuration not stated),-27.7% (inactive)
14,CCc1ccc(CN2CCCC3(Cc4ccccc4CNC3=O)C2)s1 (configuration not stated),11.2% [at 146 µM] (inactive)
15,CN1CC(=O)N(c2ccc(Cl)cc2)Cc2c(NC3CCNCC3)ncnc21,-20.7% (inactive)
16,COc1cccc(-c2ccc(CN)cc2)c1,-1.18% [at 146 µM] (inactive)
17,O=C(N1CCOCC1)N1CCN(c2ccc(Cl)nn2)C(=O)C1,-10.6% [at 146 µM] (inactive)
18,CC(=O)NC1CC2(CCN(C(=O)Cc3c(C)noc3C)CC2)Oc2ccccc21 (configuration not stated),-16.5% (inactive)
